Unmarked numbers belong to inactive results. The list shows a part of the results. Activity calls are given as the source filed them. Cut-off read from the data, not from the text of the source, unless noted: active = inhibition above about 25%; inactive = the rest.
Assays:
[1] = target: Nuclear receptor coactivator 1 (Homo sapiens) (UniProt Q15788); test: NCOA1 GAL4-fusion reporter inhibition – cell-based, luminescence, quadruplicate, confirmation (AID 588820;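 active = mean inhibition above 46.68%, the untreated control wells mean plus 3 SD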;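 note: 0% = DMSO wells and 100% = gossypol 36 µM treated wells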); conditions: HEK293 GAL4-SRC1 luciferase reporter, at 3.6 µM, stronger effect = higher value
[2] = repression of VP16-driven luciferase reporter – cell-based, luminescence, high throughput, counter-screen for SRC1 inhibitor project (AID 588824); conditions: cell-based VP16 transactivation luciferase luminescence; at 3.6 µM; stronger effect = higher value
[3] = StAR promoter reporter inhibitors, counter-screen for LRH-1 inverse agonist project, cell-based, luminescence, high throughput (AID 651611; in the data active = inhibition above about 28%); conditions: StAR promoter luciferase reporter counterscreen, at 3.6 µM, stronger effect = higher value
[4] = target: Nuclear receptor subfamily 5 group A member 2 (Homo sapiens) (UniProt O00482); test: NR5A2 activity suppression in reporter cells – cell-based, luminescence, confirmation (AID 651613; in the data active = inhibition above about 42%;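 note: HEK293T cells co-transfected with LRH-1 and StAR promoter luciferase reporter; 0% = vehicle wells and 100% = parental cells lacking receptor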); conditions: cell-based LRH-1 luciferase reporter, inverse agonism; at 3.6 µM; stronger effect = higher value
[5] = target: Steroidogenic factor 1 (Homo sapiens) (UniProt Q13285); test: inverse agonism at SF1 nuclear receptor – cell-based, luminescence, high throughput, counter-screen for LRH-1 inverse agonist project (AID 651614; in the data active = inhibition above about 44%;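 note: cells cotransfected with StAR promoter reporter and SF1 expression vector; 0% = vehicle on cells with receptor and 100% = vehicle on cells lacking receptor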); conditions: cell-based SF1 luciferase reporter, at 3.6 µM, stronger effect = higher value
[6] = compounds suppressing VP16-driven luciferase signal – cell-based, luminescence, high throughput, counter-screen for LRH-1 inverse agonist project (AID 651615; in the data active = inhibition above about 33%); conditions: Gal4-VP16 luciferase reporter cells, at 3.6 µM, stronger effect = higher value
[7] = target: Photoreceptor-specific nuclear receptor (Homo sapiens) (UniProt Q9Y5X4); test: retest of NR2E3-NCOR disrupting agonists – cell-based, luminescence, CHO-S two-hybrid, confirmation (AID 624378;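 active = average inhibition above a cutoff equal to the mean inhibition of all tested compounds plus one SD, cut at about 70% in these data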;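 note: 0% = DMSO in NR2E3 cells and 100% = DMSO in cells lacking NR2E3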); conditions: CHO-S mammalian two-hybrid NR2E3-NCOR, luciferase luminescence; at 3.98 µM; stronger effect = higher value
[8] = nonselective effects on VP16 transactivation – cell-based, luminescence, CHO-S, high throughput, counter-screen for NR2E3 agonist project, confirmation (AID 624379;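 active = mean inhibition above a cutoff equal to the average over all tested compounds plus one standard deviation, cut at about 70% in these data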;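 note: 0% = DMSO with VP16-transfected cells and 100% = DMSO with cells lacking VP16; higher means less reporter light so more repression of VP16 activity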); conditions: CHO-S GAL4-VP16 luciferase reporter, at 3.98 µM, stronger effect = higher value
[9] = VP16-driven transactivation reporter suppression – cell-based, luminescence, HEK293, counter-screen for COUP-TFII antagonist project (AID 687007; in the data active = inhibition above about 13%); conditions: HEK293 Gal4-VP16 luciferase reporter, at 8.5 µM, stronger effect = higher value
[10] = target: COUP transcription factor 2 (Homo sapiens) (UniProt P24468); test: retest of COUP-TFII reporter suppressors – cell-based, luciferase reporter, HEK293, triplicate, confirmation (AID 687008;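 active = mean inhibition over three repeats above a set limit taken from the earlier primary screen, cut at about 38% in these data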;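 note: 100% = cells given the luciferase reporter alone without the COUP-TF2 vector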); conditions: HEK293 NGFI-A luciferase reporter, luminescence; at 8.5 µM; stronger effect = higher value
Chain of COUP transcription factor 2 (Homo sapiens) (P24468 whole entry, looked up): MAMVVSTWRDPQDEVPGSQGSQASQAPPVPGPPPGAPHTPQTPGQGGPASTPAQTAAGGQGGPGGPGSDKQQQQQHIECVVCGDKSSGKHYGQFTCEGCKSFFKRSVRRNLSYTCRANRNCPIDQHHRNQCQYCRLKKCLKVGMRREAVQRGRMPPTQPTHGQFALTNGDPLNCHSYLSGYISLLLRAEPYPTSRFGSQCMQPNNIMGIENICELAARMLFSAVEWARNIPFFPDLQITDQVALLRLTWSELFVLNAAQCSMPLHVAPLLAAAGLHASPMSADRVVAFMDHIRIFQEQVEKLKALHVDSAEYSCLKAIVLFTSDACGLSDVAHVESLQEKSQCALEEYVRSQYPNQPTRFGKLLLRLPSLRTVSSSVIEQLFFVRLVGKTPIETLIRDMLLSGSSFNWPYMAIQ

Chain of Steroidogenic factor 1 (Homo sapiens) (Q13285 whole entry, looked up, the tested form may be a part): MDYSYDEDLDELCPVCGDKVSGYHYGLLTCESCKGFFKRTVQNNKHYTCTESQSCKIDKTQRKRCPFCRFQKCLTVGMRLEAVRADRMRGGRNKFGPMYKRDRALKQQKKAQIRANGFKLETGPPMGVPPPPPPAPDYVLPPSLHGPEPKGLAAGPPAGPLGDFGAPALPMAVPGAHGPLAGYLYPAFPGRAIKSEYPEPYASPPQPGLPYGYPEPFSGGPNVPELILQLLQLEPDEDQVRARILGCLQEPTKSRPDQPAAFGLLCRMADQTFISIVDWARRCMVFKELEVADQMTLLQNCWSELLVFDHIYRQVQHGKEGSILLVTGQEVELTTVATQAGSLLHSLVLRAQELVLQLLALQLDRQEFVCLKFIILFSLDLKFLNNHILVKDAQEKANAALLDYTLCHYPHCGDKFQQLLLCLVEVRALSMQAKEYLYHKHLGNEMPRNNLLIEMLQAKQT
Chain of Nuclear receptor subfamily 5 group A member 2 (Homo sapiens) (O00482 whole entry, looked up): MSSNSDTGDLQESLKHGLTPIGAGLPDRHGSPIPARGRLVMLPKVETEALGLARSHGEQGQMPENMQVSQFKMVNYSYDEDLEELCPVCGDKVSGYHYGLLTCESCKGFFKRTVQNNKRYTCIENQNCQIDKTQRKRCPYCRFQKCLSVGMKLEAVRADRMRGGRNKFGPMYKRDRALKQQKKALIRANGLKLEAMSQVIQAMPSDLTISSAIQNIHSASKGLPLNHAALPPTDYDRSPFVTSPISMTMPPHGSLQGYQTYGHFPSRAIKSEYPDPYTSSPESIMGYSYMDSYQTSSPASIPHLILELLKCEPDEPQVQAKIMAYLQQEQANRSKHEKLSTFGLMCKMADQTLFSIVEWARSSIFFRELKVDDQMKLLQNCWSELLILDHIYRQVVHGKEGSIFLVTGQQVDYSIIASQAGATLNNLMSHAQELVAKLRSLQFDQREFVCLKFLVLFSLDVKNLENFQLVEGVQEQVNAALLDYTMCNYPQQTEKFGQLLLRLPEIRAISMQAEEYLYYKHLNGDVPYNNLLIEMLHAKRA
Chain of Nuclear receptor coactivator 1 (Homo sapiens) (Q15788 whole entry, looked up, the tested form may be a part): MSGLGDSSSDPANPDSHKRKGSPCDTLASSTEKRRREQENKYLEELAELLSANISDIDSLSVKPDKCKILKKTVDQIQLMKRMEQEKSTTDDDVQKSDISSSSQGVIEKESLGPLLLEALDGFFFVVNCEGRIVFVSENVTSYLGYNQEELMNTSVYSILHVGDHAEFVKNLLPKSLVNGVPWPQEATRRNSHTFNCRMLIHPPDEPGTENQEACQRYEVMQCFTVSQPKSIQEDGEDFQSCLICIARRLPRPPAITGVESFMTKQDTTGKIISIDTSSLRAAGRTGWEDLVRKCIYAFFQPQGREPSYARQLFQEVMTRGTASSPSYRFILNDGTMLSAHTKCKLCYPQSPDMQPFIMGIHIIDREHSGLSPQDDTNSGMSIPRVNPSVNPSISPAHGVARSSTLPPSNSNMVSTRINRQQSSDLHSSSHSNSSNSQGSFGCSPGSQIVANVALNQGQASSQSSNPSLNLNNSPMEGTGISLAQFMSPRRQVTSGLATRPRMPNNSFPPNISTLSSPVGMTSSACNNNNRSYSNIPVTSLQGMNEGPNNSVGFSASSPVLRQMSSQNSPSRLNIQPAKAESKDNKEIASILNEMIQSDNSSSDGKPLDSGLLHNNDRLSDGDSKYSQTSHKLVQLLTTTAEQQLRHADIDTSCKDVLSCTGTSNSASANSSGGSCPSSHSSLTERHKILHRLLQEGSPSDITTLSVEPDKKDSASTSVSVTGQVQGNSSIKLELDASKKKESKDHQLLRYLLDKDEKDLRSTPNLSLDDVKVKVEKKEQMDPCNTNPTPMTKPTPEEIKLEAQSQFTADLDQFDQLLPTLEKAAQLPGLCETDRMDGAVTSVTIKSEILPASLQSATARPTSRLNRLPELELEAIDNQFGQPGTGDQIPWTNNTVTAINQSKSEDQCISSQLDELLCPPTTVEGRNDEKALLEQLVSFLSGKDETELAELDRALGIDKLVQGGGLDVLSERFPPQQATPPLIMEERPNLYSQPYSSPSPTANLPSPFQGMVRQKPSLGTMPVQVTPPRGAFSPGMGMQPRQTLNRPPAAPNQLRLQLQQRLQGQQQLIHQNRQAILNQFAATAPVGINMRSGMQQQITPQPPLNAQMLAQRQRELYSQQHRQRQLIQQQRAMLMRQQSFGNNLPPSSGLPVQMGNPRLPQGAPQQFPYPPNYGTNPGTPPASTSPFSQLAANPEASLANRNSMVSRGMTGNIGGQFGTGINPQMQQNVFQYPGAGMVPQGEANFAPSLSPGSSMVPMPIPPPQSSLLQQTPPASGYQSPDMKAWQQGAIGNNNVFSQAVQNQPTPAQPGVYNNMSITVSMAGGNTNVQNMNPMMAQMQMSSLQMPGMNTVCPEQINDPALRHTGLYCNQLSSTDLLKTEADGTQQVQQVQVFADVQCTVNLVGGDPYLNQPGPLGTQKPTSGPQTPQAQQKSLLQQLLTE
Chain of Photoreceptor-specific nuclear receptor (Homo sapiens) (Q9Y5X4 whole entry, looked up): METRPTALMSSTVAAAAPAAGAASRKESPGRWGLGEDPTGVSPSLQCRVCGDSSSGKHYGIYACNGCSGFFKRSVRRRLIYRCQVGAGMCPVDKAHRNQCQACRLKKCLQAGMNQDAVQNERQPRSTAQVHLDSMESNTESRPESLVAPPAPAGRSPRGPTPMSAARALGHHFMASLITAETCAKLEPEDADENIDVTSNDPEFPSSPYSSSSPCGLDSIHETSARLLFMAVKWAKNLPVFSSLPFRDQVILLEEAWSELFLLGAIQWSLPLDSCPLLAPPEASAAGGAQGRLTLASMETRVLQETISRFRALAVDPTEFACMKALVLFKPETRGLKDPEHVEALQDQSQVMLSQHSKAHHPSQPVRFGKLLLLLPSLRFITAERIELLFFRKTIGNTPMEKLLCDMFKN

SMILES: Cn1cc(S(=O)(=O)Nc2ccc(OC(F)(F)F)cc2)c(=O)n(C)c1=O
- inhibition [1]: 6.39%
- inhibition [2]: -5.51%

SMILES: CCC(C)c1ccc(C(C)NC(=S)NCc2ccc(F)cc2)cc1 (stereo not drawn)
- inhibition [1]: -3.08%
- inhibition [2]: -3.56%

SMILES: CCOC(=O)N1CCN(Cc2nc(Cc3cccc(C(F)(F)F)c3)no2)CC1
- inhibition [1]: -24.9%
- inhibition [2]: -12.2%

SMILES: COc1ccc(C(=O)Nc2ccc(Cl)c(S(=O)(=O)N3CCOCC3)c2)cc1
- inhibition [1]: -18.1%
- inhibition [2]: 1.15%

SMILES: O=C(CSc1nc(C2CC2)nc2ccccc12)Nc1cccc(O)c1
- inhibition [1]: -0.77%
- inhibition [2]: 1.43%

SMILES: Cc1cc(C)c(OCCN2CCCC2)c(Cl)c1
- inhibition [1]: -3.95%
- inhibition [2]: 2.73%

SMILES: CC(C)N1C(=O)c2ccccc2N(Cc2ccccc2)S1(=O)=O
- inhibition [1]: -4.94%
- inhibition [2]: 1.81%

SMILES: O=C(Nc1ccncc1)c1ccc(Cl)c(S(=O)(=O)N2CCc3ccccc32)c1
- inhibition [1]: -6.49%
- inhibition [2]: 36.8% (active)

SMILES: COc1ccc(CCN(C)C(=O)CSc2nnc(C3CC3)n2N)cc1OC
- inhibition [1]: 6.18%
- inhibition [2]: 12.5%

SMILES: CCc1noc(C)c1C(=O)Nc1ccccc1N1CCOCC1
- inhibition [1]: -11%
- inhibition [2]: 1.51%

SMILES: O=S(=O)(c1cccc(C(F)(F)F)c1)N1c2ccccc2-n2cccc2C1c1cccnc1 (stereo not drawn)
- inhibition [1]: 12.9%
- inhibition [2]: 17.7%

SMILES: COC(=O)C(C)Sc1nc(NCc2ccccc2)nc(N(C)C)n1 (stereo not drawn)
- inhibition [1]: -11.2%
- inhibition [2]: -11.6%

SMILES: Cc1csc(-c2cc(C(=O)NCc3cc(C(F)(F)F)cc(C(F)(F)F)c3)n[nH]2)c1
- inhibition [1]: 20.5%
- inhibition [2]: 47.2% (active)

SMILES: Cc1ccc2c(c1)c(/C=C/c1cc[n+](C)cc1)c(C)n2C
- inhibition [1]: 32.9%
- inhibition [2]: 57.1% (active)
- inhibition [3]: 59.6% (active)
- inhibition [4]: 91.4% (active)
- inhibition [5]: 81.1% (active)
- inhibition [6]: 80% (active)

SMILES: CCc1c(C)nc2ncnn2c1NCCc1ccc(OC)cc1
- inhibition [1]: -21.1%
- inhibition [2]: 28.3% (active)
- inhibition [3]: 46.9% (active)
- inhibition [4]: 53.9% (active)
- inhibition [5]: 66.2% (active)
- inhibition [6]: 42.2% (active)

SMILES: COc1ccc2c(c1)-c1c(ssc1=S)C(C)(C)N2C(=O)CSC1=NCCS1
- inhibition [1]: 24.9%
- inhibition [2]: 12.4%

SMILES: CCN(C(=S)NC(=O)C1CC1)c1ccccc1
- inhibition [1]: -8.52%
- inhibition [2]: -4.48%

SMILES: COc1cccc(CNc2nc(NCc3cccs3)nc3ccsc23)c1
- inhibition [1]: -9.48%
- inhibition [2]: 2.77%
- inhibition [7]: 67.6%
- inhibition [8]: 47.4%
- inhibition [9]: -0.37%
- inhibition [10]: 13.2%

SMILES: Cc1ccc(S(=O)(=O)/N=C(\CCl)N2CCOCC2)cc1
- inhibition [1]: -32.5%
- inhibition [2]: -30.7%
- inhibition [3]: 23.9%
- inhibition [4]: 50.2% (active)
- inhibition [5]: 52.1% (active)
- inhibition [6]: -22.8%

SMILES: COc1ccc(CCNc2c3ccccc3nc3ccccc23)cc1OC
- inhibition [1]: -6.86%
- inhibition [2]: 26.2% (active)

SMILES: O=C(NC1CCCCC1)C(c1ccc(F)cc1)N(Cc1ccco1)C(=O)c1csnn1 (stereo not drawn)
- inhibition [1]: -14.3%
- inhibition [2]: -0.45%

SMILES: O=C1C2C3C=CC(C3)C2C(=O)N1CN(Cc1ccccc1)CN1C(=O)C2C3C=CC(C3)C2C1=O (stereo not drawn)
- inhibition [1]: -20.9%
- inhibition [2]: -14.3%

SMILES: Cc1cc2[nH]c3c(c[n+](C)c4ccccc34)c2cc1C
- inhibition [1]: 20.9%
- inhibition [2]: 47.8% (active)
- inhibition [3]: 41.7% (active)
- inhibition [4]: 100% (active)
- inhibition [5]: 66.4% (active)
- inhibition [6]: 84.2% (active)

SMILES: CCCOc1ccc(Cc2c(Cl)nc(SC)nc2NC)cc1
- inhibition [1]: -9.8%
- inhibition [2]: 24.6%
- inhibition [7]: 94.6% (active)
- inhibition [8]: 85.9% (active)
- inhibition [3]: 4.85%
- inhibition [4]: 54.9% (active)
- inhibition [5]: 55.9% (active)
- inhibition [6]: 35.5% (active)
- inhibition [9]: 2.67%
- inhibition [10]: 44.7% (active)

SMILES: CC(=O)NC(c1ccc(Cl)cc1Cl)c1ccc2cccnc2c1O (stereo not drawn)
- inhibition [1]: 67.2% (active)
- inhibition [2]: 70.6% (active)
- inhibition [3]: 85.4% (active)
- inhibition [4]: 102% (active)
- inhibition [5]: 86.8% (active)
- inhibition [6]: 80.2% (active)

SMILES: c1ccc(-c2cn(-c3ccccc3)c3ncnc(N4CCCCC4)c23)cc1
- inhibition [1]: 1.38%
- inhibition [2]: 9.49%

SMILES: COCCn1c(SCCCC(=O)c2ccc(Br)cc2)nnc1-c1ccncc1
- inhibition [1]: -2.26%
- inhibition [2]: 25.2%
- inhibition [3]: 6.33%
- inhibition [4]: 44.3% (active)
- inhibition [5]: 46% (active)
- inhibition [6]: 44.7% (active)

SMILES: COc1ccc(N(Cc2cc3cc(OC)ccc3[nH]c2=O)S(=O)(=O)c2ccc(NC(C)=O)cc2)cc1
- inhibition [1]: -21.4%
- inhibition [2]: -1.84%

SMILES: COc1cc(C(=O)O)cc(NC(=O)c2ccco2)c1OC
- inhibition [1]: -9.74%
- inhibition [2]: 2.33%

SMILES: O=c1[nH]cnc2sc3c(c12)CCCC3
- inhibition [1]: 10.8%
- inhibition [2]: 11.2%

SMILES: CC(=NNC(=S)N1CCCCC1)c1ccccn1
- inhibition [1]: 36.5%
- inhibition [2]: 61.5% (active)
- inhibition [3]: 70.5% (active)
- inhibition [4]: 95.3% (active)
- inhibition [5]: 82.2% (active)
- inhibition [6]: 52.6% (active)

SMILES: COc1ccc(-c2coc3c(C(=O)NCc4ccc(OC)c(OC)c4)cccc23)c(C)c1
- inhibition [1]: -32%
- inhibition [2]: 41.2% (active)
- inhibition [3]: 28% (active)
- inhibition [4]: 80.8% (active)
- inhibition [5]: 49% (active)
- inhibition [6]: 57.8% (active)

— PubChem BioAssay
